The text below walks through data of article PMC9838217, “Structure of SALL4 zinc finger domain reveals link between AT-rich DNA binding and Okihiro syndrome”.

Where a chain is given by its changes, count along the chain named.

What all share (test): HT-SELEX; high values mean tight binding
Holding throughout (conditions): protein: recombinant; vector His6-GST; dsDNA, one strand shown

The target in one experiment is T1, SALL4 ZFC4 WT (HT-SELEX) (Mus musculus, UniProt Q8BX22 870-940).
T1 sequence: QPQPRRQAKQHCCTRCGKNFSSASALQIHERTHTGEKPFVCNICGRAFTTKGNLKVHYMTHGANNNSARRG
In short, it runs like this:
(§1)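 Purified recombinant mouse SALL4 zinc finger cluster 4 (residues 870–940, 1 µg) was incubated with library DNA (1.5 µg first cycle, 200 ng later) in 100 µl buffer (10 mM Tris–HCl pH 7.5, 50 mM NaCl, poly(dI-dC), DTT) for 10 min at room temperature. Ni2+ bead-captured complexes were washed, PCR-amplified and reselected for up to 6 cycles, in triplicate, then MiSeq-sequenced and scanned for 6-mers. Binding signal is each canonical k-mer's read fraction as fold change versus the initial random library.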

Experiment [1] has as its target T2, SALL4 ZFC4 R900W (HT-SELEX) (Mus musculus, UniProt Q8BX22 870-940, R900W).
T2 sequence: T1 sequence with R31W
In outline: as §1

Experiment [2] deals with T3, SALL4 ZFC4 G921D (HT-SELEX) (Mus musculus, UniProt Q8BX22 870-940, G921D).
T3 sequence: T1 sequence with G52D
In outline:
as §1

With CAACTC, the binding signal with SALL4 ZFC4 WT (HT-SELEX) was determined as 0.778 ± 0.0269 fold-change vs cycle 0; in experiment [1] it was 0.92 ± 0.0298 fold-change vs cycle 0; in experiment [2], 0.994 ± 0.018 fold-change vs cycle 0.
The matching figures for CAAGTA: 1.28 ± 0.0466 fold-change vs cycle 0, 1.42 ± 0.0751 fold-change vs cycle 0 and 1.34 ± 0.0943 fold-change vs cycle 0.
For CACCAA, the binding signal with SALL4 ZFC4 WT (HT-SELEX) turned out to be 0.692 ± 0.0333 fold-change vs cycle 0; in experiment [1] it was 0.776 ± 0.0234 fold-change vs cycle 0; in experiment [2] it was 0.859 ± 0.0335 fold-change vs cycle 0.
With CTTGCA, the binding signal in the experiment with SALL4 ZFC4 WT (HT-SELEX) came to 0.697 ± 0.0262 fold-change vs cycle 0; in experiment [1], 0.7756 ± 0.00768 fold-change vs cycle 0; in experiment [2], 0.856 ± 0.0345 fold-change vs cycle 0.
Taken in the same sequence, the figures for CGAGTA were 0.742 ± 0.0199 fold-change vs cycle 0, 0.848 ± 0.0261 fold-change vs cycle 0 and 0.87 ± 0.0313 fold-change vs cycle 0.
With TGAACA, the binding signal was found to be 1.29 ± 0.0296 fold-change vs cycle 0 with SALL4 ZFC4 WT (HT-SELEX), 1.4 ± 0.0577 fold-change vs cycle 0 in experiment [1] and 1.36 ± 0.0684 fold-change vs cycle 0 in experiment [2].
With AACAGA, the binding signal is 1.28 ± 0.057 fold-change vs cycle 0 in the experiment with SALL4 ZFC4 WT (HT-SELEX), 1.41 ± 0.0434 fold-change vs cycle 0 in experiment [1] and 1.35 ± 0.0868 fold-change vs cycle 0 in experiment [2].
On to AACGAG, for which the results for the binding signal (in the experiment with SALL4 ZFC4 WT (HT-SELEX); in experiment [1]; in experiment [2]) were 0.782 ± 0.0393 fold-change vs cycle 0, 0.894 ± 0.0693 fold-change vs cycle 0 and 0.934 ± 0.0683 fold-change vs cycle 0, respectively.
With GAGATA, the values for the binding signal (with SALL4 ZFC4 WT (HT-SELEX); in experiment [1]; in experiment [2]) were 1.52 ± 0.0868 fold-change vs cycle 0, 1.54 ± 0.105 fold-change vs cycle 0 and 1.45 ± 0.133 fold-change vs cycle 0, respectively.
AAGGCA: the binding signal in the experiment with SALL4 ZFC4 WT (HT-SELEX) was determined as 0.566 ± 0.0136 fold-change vs cycle 0; in experiment [1] it was 0.683 ± 0.00728 fold-change vs cycle 0; in experiment [2] it was 0.777 ± 0.0437 fold-change vs cycle 0.
As for AATTTA, the binding signal turned out to be 2.91 ± 0.251 fold-change vs cycle 0 with SALL4 ZFC4 WT (HT-SELEX), 2.35 ± 0.145 fold-change vs cycle 0 in experiment [1] and 2.04 ± 0.225 fold-change vs cycle 0 in experiment [2].
AGACCC: the binding signal turned out to be 0.415 ± 0.0196 fold-change vs cycle 0 with SALL4 ZFC4 WT (HT-SELEX), 0.511 ± 0.0173 fold-change vs cycle 0 in experiment [1] and 0.612 ± 0.0617 fold-change vs cycle 0 in experiment [2].
The matching figures for CTCTCA: 0.878 ± 0.0209 fold-change vs cycle 0, 0.992 ± 0.023 fold-change vs cycle 0 and 1.04 ± 0.0372 fold-change vs cycle 0.
With ACGGAG, the results for the binding signal (with SALL4 ZFC4 WT (HT-SELEX); in experiment [1]; in experiment [2]) were 0.414 ± 0.0316 fold-change vs cycle 0, 0.522 ± 0.0321 fold-change vs cycle 0 and 0.609 ± 0.0699 fold-change vs cycle 0, respectively.
For GGTGGA, the values for the binding signal (with SALL4 ZFC4 WT (HT-SELEX); in experiment [1]; in experiment [2]) were 0.462 ± 0.0279 fold-change vs cycle 0, 0.536 ± 0.0251 fold-change vs cycle 0 and 0.619 ± 0.0493 fold-change vs cycle 0, respectively.
In the case of TAAAAA, the results for the binding signal (with SALL4 ZFC4 WT (HT-SELEX); in experiment [1]; in experiment [2]) were 3.23 ± 0.33 fold-change vs cycle 0, 2.2 ± 0.213 fold-change vs cycle 0 and 1.92 ± 0.229 fold-change vs cycle 0, respectively.
Consider AACAGT, for which the values for the binding signal (in the experiment with SALL4 ZFC4 WT (HT-SELEX); in experiment [1]; in experiment [2]) were 1.28 ± 0.0479 fold-change vs cycle 0, 1.41 ± 0.0726 fold-change vs cycle 0 and 1.35 ± 0.0692 fold-change vs cycle 0, respectively.
As for ATAGGA, the binding signal came to 1.48 ± 0.0224 fold-change vs cycle 0 in the experiment with SALL4 ZFC4 WT (HT-SELEX), 1.56 ± 0.056 fold-change vs cycle 0 in experiment [1] and 1.45 ± 0.0712 fold-change vs cycle 0 in experiment [2].
For the sequence TCGAAA, the binding signal stood at 0.999 ± 0.0813 fold-change vs cycle 0 with SALL4 ZFC4 WT (HT-SELEX), 1.02 ± 0.0328 fold-change vs cycle 0 in experiment [1] and 1.06 ± 0.0355 fold-change vs cycle 0 in experiment [2].
Take CACAAA: the binding signal in the experiment with SALL4 ZFC4 WT (HT-SELEX) turned out to be 0.978 ± 0.0432 fold-change vs cycle 0; in experiment [1], 1.1 ± 0.0594 fold-change vs cycle 0; in experiment [2], 1.09 ± 0.0653 fold-change vs cycle 0.
With ATAAGC, the figures for the binding signal (in the experiment with SALL4 ZFC4 WT (HT-SELEX); in experiment [1]; in experiment [2]) were 1.34 ± 0.0651 fold-change vs cycle 0, 1.21 ± 0.0666 fold-change vs cycle 0 and 1.22 ± 0.0552 fold-change vs cycle 0, respectively.
For ACAACT, the binding signal was 1.25 ± 0.0434 fold-change vs cycle 0 with SALL4 ZFC4 WT (HT-SELEX), 1.37 ± 0.0317 fold-change vs cycle 0 in experiment [1] and 1.38 ± 0.0748 fold-change vs cycle 0 in experiment [2].
For the sequence ATCTCA, the values for the binding signal (in the experiment with SALL4 ZFC4 WT (HT-SELEX); in experiment [1]; in experiment [2]) were 1.42 ± 0.0416 fold-change vs cycle 0, 1.5 ± 0.0539 fold-change vs cycle 0 and 1.43 ± 0.0584 fold-change vs cycle 0, respectively.
For the sequence TAGGAA, the binding signal in the experiment with SALL4 ZFC4 WT (HT-SELEX) came to 1.42 ± 0.0275 fold-change vs cycle 0; in experiment [1], 1.51 ± 0.0439 fold-change vs cycle 0; in experiment [2], 1.41 ± 0.0855 fold-change vs cycle 0.
As to AGAAGC, the binding signal was 0.652 ± 0.0323 fold-change vs cycle 0 with SALL4 ZFC4 WT (HT-SELEX), 0.745 ± 0.0224 fold-change vs cycle 0 in experiment [1] and 0.845 ± 0.0201 fold-change vs cycle 0 in experiment [2].
With CACGAA, the binding signal in the experiment with SALL4 ZFC4 WT (HT-SELEX) is 0.608 ± 0.0441 fold-change vs cycle 0; in experiment [1] it was 0.706 ± 0.0334 fold-change vs cycle 0; in experiment [2], 0.781 ± 0.0236 fold-change vs cycle 0.
As to AGCAGA, the binding signal with SALL4 ZFC4 WT (HT-SELEX) was 0.694 ± 0.0089 fold-change vs cycle 0; in experiment [1], 0.815 ± 0.0131 fold-change vs cycle 0; in experiment [2] it was 0.857 ± 0.0135 fold-change vs cycle 0.
Consider ACTCAC, for which the figures for the binding signal (with SALL4 ZFC4 WT (HT-SELEX); in experiment [1]; in experiment [2]) were 0.877 ± 0.0278 fold-change vs cycle 0, 0.97 ± 0.0118 fold-change vs cycle 0 and 1.02 ± 0.0114 fold-change vs cycle 0, respectively.
Consider CAACAC, for which the binding signal in the experiment with SALL4 ZFC4 WT (HT-SELEX) worked out at 0.658 ± 0.0239 fold-change vs cycle 0; in experiment [1], 0.8 ± 0.0226 fold-change vs cycle 0; in experiment [2], 0.849 ± 0.0276 fold-change vs cycle 0.
On to CCCAAA, for which the binding signal with SALL4 ZFC4 WT (HT-SELEX) came to 0.588 ± 0.013 fold-change vs cycle 0; in experiment [1], 0.653 ± 0.0116 fold-change vs cycle 0; in experiment [2], 0.729 ± 0.0699 fold-change vs cycle 0.
In the case of CACAGG, the figures for the binding signal (with SALL4 ZFC4 WT (HT-SELEX); in experiment [1]; in experiment [2]) were 0.432 ± 0.00836 fold-change vs cycle 0, 0.527 ± 0.0297 fold-change vs cycle 0 and 0.624 ± 0.0533 fold-change vs cycle 0, respectively.
Taken in the same sequence, the figures for TCCAAA were 1.1 ± 0.0395 fold-change vs cycle 0, 1.19 ± 0.0233 fold-change vs cycle 0 and 1.17 ± 0.00926 fold-change vs cycle 0.
In the case of TGGACA, the binding signal was 0.662 ± 0.0418 fold-change vs cycle 0 with SALL4 ZFC4 WT (HT-SELEX), 0.761 ± 0.0205 fold-change vs cycle 0 in experiment [1] and 0.847 ± 0.0377 fold-change vs cycle 0 in experiment [2].
On to CTTCCC, for which the binding signal worked out at 0.499 ± 0.032 fold-change vs cycle 0 with SALL4 ZFC4 WT (HT-SELEX), 0.599 ± 0.0427 fold-change vs cycle 0 in experiment [1] and 0.656 ± 0.0665 fold-change vs cycle 0 in experiment [2].
For the sequence ATCTTG, the results for the binding signal (with SALL4 ZFC4 WT (HT-SELEX); in experiment [1]; in experiment [2]) were 1.3 ± 0.0534 fold-change vs cycle 0, 1.44 ± 0.0813 fold-change vs cycle 0 and 1.38 ± 0.0795 fold-change vs cycle 0, respectively.
Turning to ACATAC, the results for the binding signal (with SALL4 ZFC4 WT (HT-SELEX); in experiment [1]; in experiment [2]) were 1.3 ± 0.0628 fold-change vs cycle 0, 1.4 ± 0.0493 fold-change vs cycle 0 and 1.33 ± 0.0922 fold-change vs cycle 0, respectively.
Turning to ACACTC, the binding signal stood at 0.798 ± 0.0206 fold-change vs cycle 0 with SALL4 ZFC4 WT (HT-SELEX), 0.908 ± 0.0437 fold-change vs cycle 0 in experiment [1] and 0.948 ± 0.0215 fold-change vs cycle 0 in experiment [2].
In the case of AATGCA, the binding signal came to 1.12 ± 0.0474 fold-change vs cycle 0 with SALL4 ZFC4 WT (HT-SELEX), 1.11 ± 0.069 fold-change vs cycle 0 in experiment [1] and 1.15 ± 0.0324 fold-change vs cycle 0 in experiment [2].
For the sequence ACAAGA, the results for the binding signal (with SALL4 ZFC4 WT (HT-SELEX); in experiment [1]; in experiment [2]) were 1.29 ± 0.0493 fold-change vs cycle 0, 1.52 ± 0.0767 fold-change vs cycle 0 and 1.39 ± 0.105 fold-change vs cycle 0, respectively.
With GCCATA, the binding signal in the experiment with SALL4 ZFC4 WT (HT-SELEX) was 0.544 ± 0.0118 fold-change vs cycle 0; in experiment [1] it was 0.556 ± 0.0265 fold-change vs cycle 0; in experiment [2], 0.681 ± 0.0554 fold-change vs cycle 0.
In the case of CTGTTC, the binding signal in the experiment with SALL4 ZFC4 WT (HT-SELEX) was determined as 0.771 ± 0.0432 fold-change vs cycle 0; in experiment [1], 0.893 ± 0.0123 fold-change vs cycle 0; in experiment [2], 0.959 ± 0.0166 fold-change vs cycle 0.
